The values below come from PubChem BioAssay (NCI).

The structures appear in SMILES notation. This is part of a sample that, as a whole, favours compounds with a hit. Of some 83,000 tested, about 20% had one in any assay.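 Results are percent growth after 48 hours of single-concentration exposure. 100 means growth as in untreated cells, lower positive values show inhibition; negative values down to -100 show cell death.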 A number with no mark means an inactive call. Calls of active or inactive are those of the source. The calls were made as follows: active = growth percent below 10; inactive = the rest.

Among the test systems are NCI-H23 lung; NCI-H226 lung; NCI-H322M lung; HOP-62 NSCLC; NCI-H460 lung; HOP-92 NSCLC; NCI-H522 lung; 786-0 renal; COLO 205 colon; DU-145 prostate; MALME-3M melanoma; MDA-MB-231 breast; RXF 393 renal; SF-268 CNS; SF-295 CNS; SF-539 CNS; UACC-257 melanoma; M14 melanoma.
Holding throughout (assay): NCI-60 one-dose screen, 48 h (100 = growth as untreated, 0 = no growth, -100 = all killed)
For another assay, the system named is A549/ATCC NSCLC. To be noted: 10 µM unless noted.
Another assay has as its system K-562 leukemia. Particulars: 10 µM unless noted.

As to `CC/C(=C(\c1ccc(O)cc1)c1ccc(OCCN(C)C(=O)CCOCCNC(=O)c2ccc3c(c2)CN([C@@H]2CCC(=O)NC2=O)C3=O)cc1)c1ccccc1`, the growth with NCI-H23 lung (1 µM) was 105%; in the assay on NCI-H23 lung (10 µM) it was 97.2%; in the assay with NCI-H226 lung (1 µM) it was 87.2%; in the assay on NCI-H226 lung (10 µM), 66.3%; in the assay on NCI-H322M lung (1 µM), 101%; with NCI-H322M lung (10 µM) it was 88.1%. For the same molecule, the growth was 95.1% in the assay on HOP-62 NSCLC (1 µM); 94.4% in the assay with HOP-62 NSCLC (10 µM); 115% in the assay with NCI-H460 lung (1 µM); 114% in the assay with NCI-H460 lung (10 µM); 37.9% in the assay with HOP-92 NSCLC (1 µM); 43.7% with HOP-92 NSCLC (10 µM). The growth was 92.6% with NCI-H522 lung (1 µM); 95.3% in the assay with NCI-H522 lung (10 µM); 96.6% in the assay with 786-0 renal (1 µM); 93.4% with 786-0 renal (10 µM); 95.4% in the assay with COLO 205 colon (1 µM); 94.5% in the assay on COLO 205 colon (10 µM). For the same molecule, the growth was 105% with DU-145 prostate (1 µM); 109% in the assay on DU-145 prostate (10 µM); 78.4% in the assay on MALME-3M melanoma (1 µM); 52.5% with MALME-3M melanoma (10 µM); 33.7% in the assay on MDA-MB-231 breast (1 µM); 21.8% in the assay with MDA-MB-231 breast (10 µM). Also, the growth with RXF 393 renal (1 µM) was 102%; with RXF 393 renal (10 µM) it was 90%; with SF-268 CNS (1 µM) it was 89.3%; in the assay with SF-268 CNS (10 µM), 100%; with SF-295 CNS (1 µM), 96.2%; with SF-295 CNS (10 µM), 93.2%. Moreover, the growth in the assay on SF-539 CNS (1 µM) is 94.6%; in the assay on SF-539 CNS (10 µM), 88.9%; with UACC-257 melanoma (1 µM), 101%; in the assay with UACC-257 melanoma (10 µM), 88.3%; with M14 melanoma (1 µM), 90.5%; in the assay with M14 melanoma (10 µM) it was 92.8%.

As to `CC(C)(C)OC(=O)N1C/C(=C\c2ccc(F)cc2)C(=O)/C(=C/c2ccc(F)cc2)C1`, the growth is -77.7% (active) in the assay with NCI-H23 lung (10 µM unless noted); -43.8% (active) with NCI-H226 lung (10 µM unless noted); 29.6% in the assay on NCI-H322M lung (10 µM unless noted); 14.6% with HOP-62 NSCLC (10 µM unless noted); 1.19% (active) in the assay with NCI-H460 lung (10 µM unless noted); -30.5% (active) in the assay with HOP-92 NSCLC (10 µM unless noted). Further, the growth was -89% (active) with NCI-H522 lung (10 µM unless noted); 35.3% in the assay on A549/ATCC NSCLC; -74.8% (active) in the assay with 786-0 renal (10 µM unless noted); -47.2% (active) in the assay with COLO 205 colon (10 µM unless noted); 9.97% (active) in the assay with DU-145 prostate (10 µM unless noted); 9.9% (active) with K-562 leukemia. For the same molecule, the growth was -75.5% (active) in the assay on MALME-3M melanoma (10 µM unless noted); -54.4% (active) with MDA-MB-231 breast (10 µM unless noted); -88.1% (active) with RXF 393 renal (10 µM unless noted); -46.1% (active) in the assay on SF-268 CNS (10 µM unless noted); -75.1% (active) in the assay on SF-295 CNS (10 µM unless noted); -98.3% (active) with SF-539 CNS (10 µM unless noted). The growth in the assay with UACC-257 melanoma (10 µM unless noted) is -42.1% (active).

As to `C/C(=N/O)c1ccc(NC(=O)CSc2nnc(-c3ccc4nc(-c5ccc(Cl)cc5)[nH]c4c3)o2)cc1`, the growth in the assay with NCI-H23 lung (10 µM unless noted) was -18.9% (active); in the assay on NCI-H226 lung (10 µM unless noted) it was 110%; in the assay with NCI-H322M lung (10 µM unless noted), 55.8%; with HOP-62 NSCLC (10 µM unless noted), 20.2%; with NCI-H460 lung (10 µM unless noted), 12.2%; in the assay with HOP-92 NSCLC (10 µM unless noted), 88.7%. The growth in the assay with NCI-H522 lung (10 µM unless noted) is -16.3% (active); in the assay on A549/ATCC NSCLC it was 31.8%; in the assay with 786-0 renal (10 µM unless noted), -59.9% (active); with COLO 205 colon (10 µM unless noted), 122%; in the assay on DU-145 prostate (10 µM unless noted), 44.3%; in the assay with K-562 leukemia, 19.4%. Besides, the growth in the assay on MALME-3M melanoma (10 µM unless noted) is -4.58% (active); in the assay on MDA-MB-231 breast (10 µM unless noted), 36%; with RXF 393 renal (10 µM unless noted), -40.6% (active); in the assay with SF-268 CNS (10 µM unless noted), 70.8%; in the assay on SF-295 CNS (10 µM unless noted), 97.6%; in the assay with SF-539 CNS (10 µM unless noted) it was 43%. Besides, the growth in the assay on UACC-257 melanoma (10 µM unless noted) is 97.4%.

As to `Nc1nn2c(-c3cc4cc(Br)ccc4oc3=O)ccnc2c1N=Nc1ccc(S(N)(=O)=O)cc1`, the growth in the assay with NCI-H23 lung (10 µM unless noted) is 50.6%; in the assay on NCI-H226 lung (10 µM unless noted), 77.6%; in the assay on NCI-H322M lung (10 µM unless noted), 78.3%; in the assay on HOP-62 NSCLC (10 µM unless noted), 41.8%; in the assay with NCI-H460 lung (10 µM unless noted), 52%; in the assay with HOP-92 NSCLC (10 µM unless noted), 83.2%. The growth in the assay on NCI-H522 lung (10 µM unless noted) was 93.3%; in the assay with A549/ATCC NSCLC it was 107%; in the assay with 786-0 renal (10 µM unless noted) it was 86.1%; in the assay with COLO 205 colon (10 µM unless noted), 96.5%; with DU-145 prostate (10 µM unless noted), 99.7%; in the assay on K-562 leukemia, 53.9%. The growth in the assay with MALME-3M melanoma (10 µM unless noted) was 70.5%; with MDA-MB-231 breast (10 µM unless noted), -8.56% (active); with RXF 393 renal (10 µM unless noted), 87.1%; in the assay with SF-268 CNS (10 µM unless noted), 78.5%; in the assay with SF-295 CNS (10 µM unless noted) it was 62.2%; in the assay on SF-539 CNS (10 µM unless noted), 55.1%. The growth in the assay on UACC-257 melanoma (10 µM unless noted) was 101%.

Take `CC(Nc1ncnc2ccc(-c3ccc4oc(N)nc4c3)cc12)c1ccccc1` (configuration not stated): the growth with NCI-H23 lung (10 µM unless noted) was 16.4%; in the assay on NCI-H226 lung (10 µM unless noted), -10.2% (active); in the assay on NCI-H322M lung (10 µM unless noted) it was -24.9% (active); in the assay with HOP-62 NSCLC (10 µM unless noted), -53.1% (active); in the assay with NCI-H460 lung (10 µM unless noted), 3.34% (active); in the assay with HOP-92 NSCLC (10 µM unless noted) it was -45.9% (active). In addition, the growth in the assay with NCI-H522 lung (10 µM unless noted) was 18.4%; with A549/ATCC NSCLC it was 13.3%; in the assay on 786-0 renal (10 µM unless noted), -48.2% (active); in the assay with COLO 205 colon (10 µM unless noted), 14%; in the assay on DU-145 prostate (10 µM unless noted) it was 14%; in the assay with K-562 leukemia it was 7.11% (active). The growth is -26.5% (active) with MALME-3M melanoma (10 µM unless noted); -38% (active) in the assay with MDA-MB-231 breast (10 µM unless noted); -77.9% (active) in the assay with RXF 393 renal (10 µM unless noted); 35.6% in the assay on SF-268 CNS (10 µM unless noted); -17.4% (active) in the assay with SF-295 CNS (10 µM unless noted); -89.4% (active) in the assay with SF-539 CNS (10 µM unless noted). For the same molecule, the growth with UACC-257 melanoma (10 µM unless noted) is 73.4%.

Regarding `COc1cc(NC(=O)C(C)C)ccc1C(=O)NC(=S)Nc1ccc(S(N)(=O)=O)cc1`, the growth is 102% with NCI-H23 lung (10 µM unless noted); 115% with NCI-H226 lung (10 µM unless noted); 99.7% in the assay with NCI-H322M lung (10 µM unless noted); 91.6% in the assay with HOP-62 NSCLC (10 µM unless noted); 107% in the assay with NCI-H460 lung (10 µM unless noted); 78% in the assay on HOP-92 NSCLC (10 µM unless noted). The growth with NCI-H522 lung (10 µM unless noted) is 76.3%; in the assay with A549/ATCC NSCLC, 106%; in the assay with 786-0 renal (10 µM unless noted), 79.6%; in the assay on COLO 205 colon (10 µM unless noted), 118%; in the assay with DU-145 prostate (10 µM unless noted), 106%; in the assay with K-562 leukemia, 108%. Moreover, the growth is 94.4% with MALME-3M melanoma (10 µM unless noted); 93.1% with MDA-MB-231 breast (10 µM unless noted); 88.7% in the assay on RXF 393 renal (10 µM unless noted); 80.8% in the assay on SF-268 CNS (10 µM unless noted); 84.2% in the assay with SF-295 CNS (10 µM unless noted); 88.9% in the assay on SF-539 CNS (10 µM unless noted). For the same molecule, the figures for the growth with UACC-257 melanoma (10 µM unless noted) and with M14 melanoma (10 µM unless noted) were 101% and 106%, respectively.
